According to PubChem BioAssay (NCATS):
Values without a mark were called inactive. Activity calls are given as the source filed them. The call rests on the fitted dose curve; in most records, active means well fitted activation curve with a large enough effect; inconclusive means small, poorly fitted or top-dose-only effect; inactive means flat fitted curve, though single readings scatter.

test: Confirmation and Secondary Assay for Modulators of Hemoglobin Beta Chain Splicing at IVS2 705 locus (AID 930); details: HeLa EGFP-705 splicing reporter, GFP fluorescence, 48 h; series mostly up to 46.1 µM; activation: at the top concentration;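 further: GFP fluorescence per well restored by corrected splicing of the IVS2-705 intron in EGFP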;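 on activation: HeLa cells stably expressing the EGFP-705 splicing reporter; % of control where 0% means no effect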
Procedure, shortened: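 HeLa EGFP-705 reporter; 500 cells/well, o/n 37C 5% CO2; cpd 2 d; 488 ex/500-520 em laser scan; total peak GFP intensity/well. Ref: 500 nM […] antisense PNA.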
Potency means the concentration at half of the fitted maximal effect.

Row | Compound | activation | Potency
1 | Cn1c(=O)c2c(ncn2CC(O)CO)n(C)c1=O (centres undefined) | 3.4% | 
2 | COc1cc(NS(=O)(=O)c2ccc(N)cc2)nc(OC)n1 | 1.39% | 
3 | Nc1ccc(S(=O)(=O)Nc2ccccn2)cc1 | 0.818% | 
4 | COc1ccc(C(=O)CC(=O)c2ccc(C(C)(C)C)cc2)cc1 | 0.958% | 
5 | CNS(=O)(=O)Cc1ccc2[nH]cc(CCN(C)C)c2c1 | 0.63% [at 38.3 µM] | 
6 | COC(=O)Nc1nc2ccc(C(=O)c3ccccc3)cc2[nH]1 | 0.628% | 
7 | CN(CCOc1ccc(CC2SC(=O)NC2=O)cc1)c1ccccn1 (centres undefined) | 1.9% | 
8 | Nc1nc(=S)c2[nH]cnc2[nH]1 |  | 5.01 µM (active)
9 | CC(C)(Sc1cc(C(C)(C)C)c(O)c(C(C)(C)C)c1)Sc1cc(C(C)(C)C)c(O)c(C(C)(C)C)c1 | -1.17% | 
10 | COc1cnc(NS(=O)(=O)c2ccc(N)cc2)nc1 | 3.44% | 
11 | CCn1cc(C(=O)O)c(=O)c2cc(F)c(N3CCNCC3)nc21 | 3.55% | 
12 | CN1CCCC(n2nc(Cc3ccc(Cl)cc3)c3ccccc3c2=O)CC1 (centres undefined) | -0.963% | 
13 | NCCCC(O)(P(=O)(O)O)P(=O)(O)O | 3.25% | 
14 | O=C(O)c1cccnc1 | -1.18% | 
15 | CN(C)CCc1c[nH]c2ccc(CS(=O)(=O)N3CCCC3)cc12 | 0.646% | 
16 | CCCc1cc(C(N)=S)ccn1 | 0.0979% | 
17 | COC(=O)Nc1nc2ccc(Sc3ccccc3)cc2[nH]1 | 2.6% | 
18 | O=c1oc2c(O)c(O)cc3c(=O)oc4c(O)c(O)cc1c4c23 |  | 10 µM (active)
19 | CCCCOc1ccc(CC(=O)NO)cc1 | -0.171% | 
20 | NC(=O)N1c2ccccc2CC(=O)c2ccccc21 | 3.01% | 
21 | Nc1nc(N)c2nc(CNc3ccc(C(=O)NC(CCC(=O)O)C(=O)O)cc3)cnc2n1 (centres undefined) | 0.892% | 
22 | COc1ccccc1OCC(O)COC(N)=O (centres undefined) | 2.19% | 
23 | OC(Cn1cncn1)(Cn1cncn1)c1ccc(F)cc1F | -0.771% | 
24 | COc1ccc2c(c1)c(CC(=O)OCC(=O)O)c(C)n2C(=O)c1ccc(Cl)cc1 | 0.0672% | 
25 | N=C(N)c1ccc(OCCCCCOc2ccc(C(=N)N)cc2)cc1 | -0.619% | 
26 | Oc1c(Cl)cc(Cl)c2cccnc12 | 0.0337% | 
27 | CCCCS(=N)(=O)CCC(N)C(=O)O (centres undefined) | 2.66% | 
28 | CN(Cc1cc(Br)cc(Br)c1N)C1CCCCC1 | 1.09% | 
29 | C1CCC(C(CC2CCCCN2)C2CCCCC2)CC1 (centres undefined) | -1.12% | 
